Bioassay records from PubChem BioAssay.
SKOV3 invasion: inhibitors of ovarian cancer cell adhesion and invasion in omental model. SKOV3ip1-GFP adhesion/invasion on 3D omental model, fluorescence. AID 1963576. Potency, µM (series often up to 45.8 µM), for inactives: top-dose activity change, negative = inhibition, most hits filed as inhibitors. 0.1% of 46,000 active;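 further: plate controls were DMSO wells for no effect and tomatine positive control wells for full effect; nearly all actives have a fitted effect of over 65% in size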
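Primary human omental fibroblast/mesothelial 3D culture pre-formed 48 h. SKOV3ip1-GFP cells added with compounds (0.36-46 umol/L), incubated 2 h RT/16 h 37 C, fixed; GFP cells quantified at 488/509 nm.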
p53null 39C tox: selectivity test: cytotoxicity in p53 null cells, nonpermissive temperature | Potency, µM (series often up to 46.1 µM), for inactives: top-dose activity, negative = cell killing, hits mostly cytotoxic | AID 904 | 0.97% of 55,000 active | H1299 p53-null (neo) cells, 39C, ATPlite viability, 24 h;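 further: 0% = DMSO only and -100% = full killing by 100 µM tamoxifen; nearly all actives have a fitted effect of over 50% in size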
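ATP-luminescence viability readout (ATPlite, 20 min RT) after 24 hr compound treatment at 39C of H1299-neo or H1299-p53A138V cells; titration up to 46 uM; normalized to DMSO and 100 uM tamoxifen; Hill-fit AC50.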
pS6 MEF inh: reduces mTORC1 signaling in Tsc2 and p53 null MEF cells; Potency, µM (highest dose often 38.3 µM), for the others: top-dose activity change, negative = inhibition, hits mostly inhibitors; Tsc2-/- p53-/- MEF, phospho-rpS6 immunofluorescence/PI, 24 h; 0.78% of 44,000 active; AID 493208;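 further: plate controls were DMSO for no effect and rapamycin for full effect; nearly all actives have a fitted effect of over 50% in size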
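Readout is phospho-S6 Alexa 488 signal normalized to PI per well, reported as % active cells with thresholds set from rapamycin (7.5 nM) and DMSO controls. Cells: Tsc2-/-, p53-/- MEFs, 24 hrs compound at 37 C; PI cell number serves as viability.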
S16 F2sN tox: cytotoxicity in S16 Pmp22-F2sN Schwann cells. AID 1508642. S16 Pmp22-F2sN Schwann cells viability, CellTiter-Glo, 24 h. 0.48% of 43,000 active. Potency, µM (highest dose often 57.5 µM), for the others: at the highest dose activity change, negative = cytotoxicity, most hits filed as cytotoxic; further: nearly all actives have a fitted effect of over 65% in size
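CellTiter-Glo counter-screen, qHTS, 1536-well. Cells: S16(c9) Pmp22-F2sN, 500-1,000/well in DMEM + 10% FBS. Cpd 23 nL pin transfer, 24 h, 37C/5% CO2. Read: luminescence, CCD imager.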
p53null 32C kill: selectivity test: cytotoxicity in p53 null cells, permissive temperature; H1299-neo p53 null cells, ATP luminescence, 24 h, 32C; 0.62% of 55,000 active; AID 903; Potency, µM (doses to about 46.1 µM), without a hit: at the highest dose activity change, negative = cytotoxicity, actives largely listed as cytotoxic;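 further: 0% = DMSO only and -100% = full killing by 100 µM tamoxifen; nearly all actives have a fitted effect of over 55% in size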
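Cytotoxicity: H1299-neo (no p53), 32C, 24 h treatment. Concentrations up to 46 uM. Readout cellular ATP, luminescence. Normalization to DMSO basal and tamoxifen 100 uM maximal kill.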
PMP22 txn prim: modulates PMP22 transcription in S16 Schwann cells; S16 Pmp22-F2sN Schwann cells (luciferase reporters placed in the Pmp22 gene), FLuc/NLuc coincidence luminescence, 24 h; Potency, µM (highest dose often 57.5 µM), without a hit: at the highest dose activity change, negative = inhibition, most hits filed as inhibitors; 2% of 43,000 active; AID 1508649; active means clear falling dose curves in both reporters; inconclusive means both reporters move, but less clearly or upward; inactive means either reporter flat; the % is the NLuc reporter signal
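S16(c9) Schwann cells with FLuc/NLuc coincidence reporter in the Pmp22 3' UTR; compounds pin-transferred, 24 h at 37C. Dual-luciferase read: FLuc first, then NLuc after Stop&Glo, each 10 min at room temperature.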
* marks the source's active call; other numbers are inactive results; i = inactive; ? = inconclusive; nt = no result given; [ ] = another dose, or the depositor's remark. Shown are actives, neighbours in structure and some others; about 3% of the full set was active somewhere. Unless noted, the call rests on the fitted dose curve; in most records, active means well fitted curve in the direction sought with a large enough effect; inconclusive means small, poorly fitted or top-dose-only effect, or another doubt; inactive means no such curve, though single readings can be large; an effect the other way counts as inactive or inconclusive. Unless noted, on the % scale 0 is the no-effect control and ±100 the full control effect; potency means the concentration at half of the fitted maximal effect.

SMILES	SKOV3 invasion	p53null 39C tox	pS6 MEF inh	S16 F2sN tox	p53null 32C kill	PMP22 txn prim
NCc1c[nH]c(=S)n1[C@H]1CCc2c(F)cc(F)cc2C1	32%	nt	nt	nt	nt	nt
O=C(NC1CCN(Cc2ccccc2)CC1)c1ccc(Cn2c(=O)c3ccccc3n(Cc3ccc(F)cc3)c2=O)cc1	3%	4%	3.3µM*	?	38%	?
COc1ccc(CC(=O)Nc2sc3c(c2C(=O)Nc2ccc(C)cc2)CCCCC3)cc1	i	-26%	8%	-20%	9%	?
NC1(c2ccc(-c3nc4ccn5c(=O)[nH]nc5c4cc3-c3ccccc3)cc2)CCC1	-16%	nt	nt	nt	nt	nt
CCOC(=O)c1cc2c(=O)n3ccccc3nc2n(CC2CCCO2)c1=NC(=O)c1cc(C)cc(C)c1 (stereo unspecified)	1%	?	-6%	?	?	1.5µM*
C=CCNc1c(O)cc2c(O)c1C[C@@H](C)C[C@H](OC)[C@@H](O)[C@@H](C)C=C(C)[C@H](OC(N)=O)[C@@H](OC)C=CC=C(C)C(=O)N2	20%	nt	nt	nt	nt	nt
COc1cc(C(=O)NC(c2ccccc2Cl)c2cc(Cl)c3cccnc3c2O)cc(OC)c1OC (stereo unspecified)	i	-19%	-20%	?	?	4.4µM*
CCCN(CCC)CCCNC(=O)c1cnn(-c2ccc(F)cc2)c1-n1cccc1	-14%	-14%	-7%	-4%	5%	-23%
CCOc1ccc(-c2cnc(NCc3ccc(C(F)(F)F)cc3)n2C)cc1	-17%	?	18µM*	-12%	?	?
CC(=O)c1ccc(S(=O)(=O)Nc2cccc(-c3ccc(N4CCCCC4)nn3)c2)cc1	8%	7.9µM*	3%	nt	10µM*	nt
CCc1nn(CC(=O)NCc2ccccc2)c(=O)c2cccn12	4%	25µM*	?	0%	-7%	9%
Cc1ccc(S(=O)(=O)Nc2cccc(-c3ccc(N4CCCCC4)nn3)c2)s1	-1%	13µM*	3%	-17%	13µM*	-14%
O=[N+]([O-])c1cn2c(n1)OC[C@@H](OCc1ccc(OC(F)(F)F)cc1)C2	2%	nt	nt	nt	nt	nt
CSc1oc(-c2ccc(F)cc2)nc1S(=O)(=O)c1ccccc1	nt	26%	nt	nt	-1%	nt
Cc1csc(-c2nnc(Nc3ccc(Oc4ncccc4-c4ccnc(N)n4)cc3)c3ccccc23)c1	26%	nt	nt	nt	nt	nt
CCSc1ccccc1C(=O)Nc1ccc(-c2nc3ccccc3s2)c(O)c1	i	-24%	2.9µM*	?	-10%	-20%
CC(=O)c1cccc(NC(=O)c2cc(-c3ccc4c(c3)OCCO4)on2)c1	i	3.2µM*	-16%	3%	2µM*	7%
COc1cccc(NC(=O)c2oc3ccccc3c2NC(=O)c2ccc(OC(C)C)cc2)c1	-14%	13µM*	-5%	-14%	16µM*	9%
Cc1cnc(Nc2ccc(CN3CCOCC3)cc2)nc1Nc1cccc(S(=O)(=O)NC(C)(C)C)c1	-23%	nt	nt	nt	nt	nt
COc1ccc(N2CCN(C(=O)c3nc(SC)ncc3Cl)CC2)cc1	1%	15%	-6%	4%	2%	-6%
c1ccc(-c2oc3ncnc(NC[C@@H]4CCCO4)c3c2-c2ccccc2)cc1	-1%	nt	nt	nt	nt	nt
CCCOCc1cc(CN2CCN(c3ccccc3OC)CC2)c(O)c2ncccc12	i	3.2µM*	9.3µM*	10µM*	16µM*	5.8µM*
CC(C)CCn1c(/C=C/c2ccccc2)nc2ccccc21	-2%	?	-20%	-11%	?	?
Oc1cc(-c2nc(-c3ccccc3)[nH]c2-c2ccncc2)ccc1Cl	-11%	nt	nt	nt	nt	nt
COc1cc([C@@H]2c3cc4c(cc3[C@@H](O[C@@H]3O[C@@H]5CO[C@@H](C)O[C@@H]5[C@H](O)[C@@H]3O)[C@H]3COC(=O)[C@H]23)OCO4)cc(OC)c1O	-12%	nt	nt	nt	nt	nt
SMILES	SKOV3 invasion	p53null 39C tox	pS6 MEF inh	S16 F2sN tox	p53null 32C kill	PMP22 txn prim
Cc1noc(/C=C/N(C)C)c1S(=O)(=O)N1CCCC(C(=O)Nc2ccc(F)cc2F)C1 (stereo unspecified)	-6%	18%	18µM*	2%	36%	-40%
CCS(=O)(=O)c1oc(-c2ccc(F)cc2)nc1S(=O)(=O)c1ccc(Br)cc1	?	?	2.6µM*	2.8µM*	49%	3µM*
Cc1ccc(SCC(=O)Nc2ccc3oc(-c4cccc(C)c4)nc3c2)cc1	i	-12%	-10%	3%	-16%	0%
CN(c1ccccc1)C(CNS(=O)(=O)c1ccccc1)c1ccccc1 (stereo unspecified)	-7%	?	-12%	-1%	39%	?
CSc1ccc(CCNc2ncnc3onc(C)c23)cc1	4%	-14%	1%	?	-8%	2.2µM*
CCCCN(CCCNC(=O)c1cc(Nc2cccc(SC)c2)nc2ccccc12)Cc1ccccc1	?	5.6µM*	16µM*	?	-19%	?
COc1ccc(/C=C/C(=O)Nc2sc(C)c(C)c2C(=O)O)cc1	i	0.79µM*	0%	-8%	3.2µM*	-2%
COc1ccc(S(=O)(=O)Nc2cccnc2Nc2ccc(O)cc2)cc1	6%	nt	nt	nt	nt	nt
CCS(=O)(=O)c1ncc(Cl)c(C(=O)N(Cc2ccccc2)Cc2ccco2)n1	i	?	3.3µM*	3.5µM*	?	3.2µM*
CCOC(=O)c1cccc(NS(=O)(=O)c2ccc(-c3cnc(C4CC4)o3)cc2)c1	i	1%	-18%	?	-6%	11µM*
COc1cc(Nc2ncc3c(n2)-c2ccc(Cl)cc2C(c2c(F)cccc2OC)=NC3)ccc1C(=O)O	-9%	nt	nt	nt	nt	nt
O=C(CSc1nnc(-c2ccc(Cl)cc2)o1)c1ccc([N+](=O)[O-])cc1	i	11%	-8%	25%	4%	?
CS(=O)(=O)c1ccc(Sc2nc3ccccc3s2)c([N+](=O)[O-])c1	nt	nt	nt	nt	13µM*	nt
N=c1n(CCO)c2ccccc2n1CCOc1ccc(F)cc1	3%	-3%	?	nt	-2%	nt
COC(=O)c1ccc2c(=O)n(CCCCCC(=O)N3CCN(c4cc(Cl)ccc4C)CC3)c(=O)[nH]c2c1	-24%	-6%	?	?	20µM*	?
CS(=O)(=O)Nc1ccc(-c2nc3ccccc3s2)cc1	2%	1.6µM*	-5%	2%	4µM*	-7%
O=C(NCc1ccccc1)c1cc2sccc2n1Cc1ccc(Cl)cc1	i	15%	-10%	15%	-9%	-22%
Cc1nn(C(C)C(=O)NC2CCCCC2)c(=O)c2c1sc1ccccc12 (stereo unspecified)	7%	13µM*	1µM*	7%	-26%	40%
Cc1ccc(N(C)S(=O)(=O)c2ccc(-c3cnc(C4CC4)o3)cc2)cc1	-30%	?	1%	?	-14%	14µM*
